Results on 94 sequences are retold here after paper PMC10668032, “Altered binding affinity of SIX1-Q177R correlates with enhanced WNT5A and WNT pathway effector expression in Wilms tumor”.

Whole data set: some 33,000 sequences, median “e-score” near -0.053, cut for the highest 2% near 0.38. The full list was thinned out, with the highest values kept by preference.

This assay has as its target T1, SIX1 homeodomain (reference allele) (human, UniProt Q15475 108-198).
T1 sequence: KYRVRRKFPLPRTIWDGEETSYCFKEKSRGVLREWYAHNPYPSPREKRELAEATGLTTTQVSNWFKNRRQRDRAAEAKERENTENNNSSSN
Briefly: universal protein binding microarray; Universal all-10-mer PBM (8x60K, AMADID 030236), 300 nM GST-tagged protein, Alexa Fluor 488 anti-GST; buffer, salt, pH and temperature not stated (as in Berger); high values mean tight binding. Conditions: protein: ivt; tags: N-terminal GST; dsDNA, one strand shown. A digest of the protocol:
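After in vitro transcription/translation, GST-tagged homeodomains were quantified against a recombinant GST standard curve by anti-GST western blot. They were then placed in duplicate at 300 nM final concentration on universal 'all 10-mer' protein binding microarrays of 8×60K format.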
CCCGTGTC: the binding signal was found to be 0.255 ± 0.0128 E-score.

With GTATCGGA, the binding signal stood at 0.451 ± 0.0142 E-score.

In the case of CGGATTAG, the binding signal turned out to be 0.251 ± 0.0088 E-score.

For CGATGCAG, the binding signal turned out to be 0.21 ± 0.0529 E-score.

For AATATCGC, the binding signal stood at 0.299 ± 0.0725 E-score.

In the case of CGAATACA, the binding signal came out at 0.151 ± 0.0627 E-score.

As to AGATTGAT, the binding signal was determined as 0.221 ± 0.0674 E-score.

In the case of CTCCGATA, the binding signal was 0.314 ± 0.00415 E-score.

Regarding ATCTCCCA, the binding signal is 0.238 ± 0.0314 E-score.

Regarding GCTCATCC, the binding signal came out at 0.219 ± 0.00236 E-score.

For the sequence ACAGTATC, the binding signal turned out to be 0.402 ± 0.0345 E-score.

Take ATCAGACC: the binding signal amounted to 0.201 ± 0.00705 E-score.

In the case of CGAGGGTA, the binding signal worked out at 0.159 ± 0.0143 E-score.

For AGGATCGA, the binding signal was 0.289 ± 0.0472 E-score.

Regarding ATACATGA, the binding signal came out at 0.231 ± 0.0327 E-score.

Consider AACTGGAT, for which the binding signal is 0.172 ± 0.0594 E-score.

Turning to CTGGTCTA, the binding signal was determined as 0.201 ± 0.0694 E-score.

Take ACCCGGGA: the binding signal came out at 0.311 ± 0.0112 E-score.

Turning to GACATATA, the binding signal amounted to 0.226 ± 0.0783 E-score.

For ATCTTCGA, the binding signal was 0.193 ± 0.0484 E-score.

With ATACCGTA, the binding signal is 0.391 ± 0.00392 E-score.

As to ATACCTTC, the binding signal is 0.323 ± 0.0961 E-score.

CATGTATA: the binding signal came out at 0.223 ± 0.0131 E-score.

For the sequence CCTATCCA, the binding signal turned out to be 0.232 ± 0.0293 E-score.

Consider CTGTATCA, for which the binding signal stood at 0.418 ± 0.0231 E-score.

CGATAGGC: the binding signal is 0.175 ± 0.0335 E-score.

Regarding ATGGATAA, the binding signal amounted to 0.212 ± 0.00686 E-score.

In the case of ATATATTG, the binding signal was found to be 0.238 ± 0.0753 E-score.

On to AAGATACG, for which the binding signal turned out to be 0.322 ± 0.0506 E-score.

As to CCGTATTC, the binding signal was found to be 0.177 ± 0.00726 E-score.

On to AGTATATG, for which the binding signal came to 0.207 ± 0.0381 E-score.

With CGTATACG, the binding signal worked out at 0.317 ± 0.065 E-score.

CGGTGTGA: the binding signal was determined as 0.204 ± 0.0905 E-score.

Regarding AAACACCC, the binding signal was 0.253 ± 0.0462 E-score.

Turning to CAGATACA, the binding signal turned out to be 0.355 ± 0.0318 E-score.

As to GGCGATGA, the binding signal worked out at 0.193 ± 0.0619 E-score.

Consider TCAGATGA, for which the binding signal turned out to be 0.3071 ± 0.00299 E-score.

For AAACGGAT, the binding signal came to 0.364 ± 0.0337 E-score.

As to ATATCGTG, the binding signal turned out to be 0.376 ± 0.0365 E-score.

As for CCATACCC, the binding signal was found to be 0.274 ± 0.0803 E-score.

Turning to GGATTATA, the binding signal turned out to be 0.362 ± 0.0571 E-score.

On to ATACCGGA, for which the binding signal stood at 0.381 ± 0.0112 E-score.

For the sequence GGATGATA, the binding signal was determined as 0.443 ± 0.0105 E-score.

For ATACGGAT, the binding signal stood at 0.4254 ± 0.00356 E-score.

For the sequence ATCACCGG, the binding signal was determined as 0.291 ± 0.0263 E-score.

As for AGGGATGA, the binding signal worked out at 0.176 ± 0.025 E-score.

ATCCCTCA: the binding signal was 0.312 ± 0.0176 E-score.

ATCCCCGC: the binding signal is 0.326 ± 0.0778 E-score.

Consider ATCTCCTG, for which the binding signal worked out at 0.298 ± 0.00608 E-score.

For GGATCCCA, the binding signal turned out to be 0.37 ± 0.0601 E-score.

As for AAGATATC, the binding signal stood at 0.445 ± 0.0468 E-score.

For the sequence GTATGACA, the binding signal is 0.153 ± 0.0497 E-score.

Take ATATATGA: the binding signal is 0.233 ± 0.0893 E-score.

Take GGGATCCC: the binding signal amounted to 0.415 ± 0.0591 E-score.

For the sequence ACGATAGG, the binding signal amounted to 0.269 ± 0.00971 E-score.

On to ATATCCCG, for which the binding signal is 0.42 ± 0.0102 E-score.

As to CTTGACAC, the binding signal was found to be 0.244 ± 0.0534 E-score.

For the sequence ATATCCTA, the binding signal was 0.415 ± 0.027 E-score.

In the case of ATACTTGC, the binding signal was 0.215 ± 0.0473 E-score.

For ATGTAATA, the binding signal was 0.208 ± 0.032 E-score.

For CGGCTCGA, the binding signal amounted to 0.15 ± 0.146 E-score.

Consider GTATCGTA, for which the binding signal worked out at 0.4227 ± 0.00184 E-score.

On to ACTGATCC, for which the binding signal is 0.398 ± 0.007 E-score.

For ATACGTAC, the binding signal came out at 0.336 ± 0.0217 E-score.

For the sequence AAGTATTG, the binding signal is 0.157 ± 0.085 E-score.

Turning to ATACTATC, the binding signal was determined as 0.401 ± 0.0105 E-score.

Turning to GGACACCC, the binding signal came out at 0.372 ± 0.033 E-score.

AGATCAAC: the binding signal was determined as 0.264 ± 0.0411 E-score.

For the sequence CGTCTCAC, the binding signal is 0.254 ± 0.0158 E-score.

ATCGATAG: the binding signal worked out at 0.2745 ± 0.00192 E-score.

Turning to CCTATGTA, the binding signal came out at 0.156 ± 0.0122 E-score.

Regarding CAGACACC, the binding signal is 0.291 ± 0.0577 E-score.

In the case of GATCTTCC, the binding signal stood at 0.2463 ± 0.00105 E-score.

As for ATAGATCC, the binding signal turned out to be 0.302 ± 0.00993 E-score.

For the sequence GCTATCAA, the binding signal was determined as 0.312 ± 0.0869 E-score.

As to CTGGCATA, the binding signal amounted to 0.228 ± 0.0218 E-score.

Take GGGGATGA: the binding signal was 0.267 ± 0.0256 E-score.

In the case of CTATATAC, the binding signal amounted to 0.275 ± 0.0339 E-score.

For the sequence GTATCTCA, the binding signal turned out to be 0.392 ± 0.0267 E-score.

As to CATCCGTA, the binding signal was 0.168 ± 0.00426 E-score.

With ATACATTA, the binding signal stood at 0.223 ± 0.0139 E-score.

As for ACGATTAA, the binding signal worked out at 0.152 ± 0.0367 E-score.

ATGAATAC: the binding signal amounted to 0.2845 ± 0.00167 E-score.

On to ACGTATAG, for which the binding signal amounted to 0.189 ± 0.0603 E-score.

Regarding AGATAAAG, the binding signal turned out to be 0.183 ± 0.0397 E-score.

On to ATCCGATA, for which the binding signal amounted to 0.466 ± 0.00646 E-score.

Turning to CCTCATCG, the binding signal is 0.185 ± 0.0079 E-score.

As to GTGTTATA, the binding signal stood at 0.219 ± 0.0623 E-score.

In the case of CACCCGGA, the binding signal was 0.276 ± 0.0383 E-score.

Regarding ACATAGTA, the binding signal came to 0.205 ± 0.029 E-score.

On to AGAGTGTA, for which the binding signal was 0.223 ± 0.0204 E-score.

Take ATACACCC: the binding signal was found to be 0.391 ± 0.00614 E-score.

Consider AGCGGATA, for which the binding signal is 0.364 ± 0.0328 E-score.

Turning to ATACCGCA, the binding signal is 0.4061 ± 0.00272 E-score.
